Compounds with a hit are over-represented: about 2.3% of the library has one in this group of screens.
HepG2 viability = qHTS for Inhibitors of TGF-b: Cytotox Counterscreen | HepG2 CAGA-GFP viability, ATP luminescence, 18 h | Potency, µM (top dose mostly 46.1 µM), for inactives: at the highest dose activity change, negative = cytotoxicity, most hits filed as cytotoxic | 410,000 compounds, 0.76% hits; note: potency is the fitted concentration of half-maximal effect
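CellTiter-Glo luminescence gave cytotoxicity after 18 hours at 37 degrees C. The cells were HepG2 CAGA-GFP in 1% FBS DMEM, stimulated with 500 pg/mL TGF-beta after compound addition. %Activity was normalised to no-cell wells (complete cell-killing) and DMSO (no toxicity), and curves were fitted and classified.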
TGFb SMAD3 inh = qHTS for Inhibitors of TGF-b | HepG2 CAGA-GFP TGF-b/SMAD3 reporter, GFP fluorescence, 18 h; TGF-beta stimulated, 500 pg/mL final | Potency, µM (highest dose often 46.1 µM), for inactives: top-dose activity, negative = inhibition, most hits filed as inhibitors | 410,000 compounds, 1.2% hits; note: potency is the fitted concentration of half-maximal effect; % is set by controls: 0 for no effect and ±100 for the full control effect; nearly all actives have a fitted effect of over 65% in size
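Inhibition of TGF-beta-driven CAGA-GFP reporter expression in HEPG2 cells is measured by cellular GFP fluorescence after 18 h stimulation with 500 pg/mL recombinant TGF-beta in 1% FBS medium at 37 degrees C.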
ATXN2 expr inh = Primary qHTS for Inhibitors of ATXN expression; HEK-293 ATXN2-luciferase reporter, luminescence, 24 h; Potency, µM (highest dose often 57 µM), for inactives: at the top dose activity change, negative = inhibition, most hits filed as inhibitors; 360,000 compounds, 0.72% hits; note: potency is the fitted concentration of half-maximal effect; % is set by controls: 0 for no effect and ±100 for the full control effect; nearly all actives have a fitted effect of over 55% in size
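qHTS (up to 57 uM final) was run with 24 h compound exposure of reporter cells at 37 °C. Each well was multiplexed: SteadyGlo luminescence measured ATXN2-luciferase expression after a fluorogenic Gly-Phe-AFC viability readout (25 uM final).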
ATXN viability = Viability Counterscreen for Primary qHTS for Inhibitors of ATXN expression; S2 cells (HEK-293 line with an ATXN2-luciferase reporter) viability, CellTiter-Fluor protease fluorescence, 24 h; AID 651635, 2014; 400,000 compounds, 0.49% hits; Potency, µM (highest dose often 56.7 µM), usual class: cytotoxic; note: potency is the fitted concentration of half-maximal effect; nearly all actives have a fitted effect of over 40% in size
SK-N-SH 3D tox = qHTS of pediatric cancer cell lines to identify multiple opportunities for drug repurposing: Orthogonal 3D viability screen for SK-N-SH cells; Potency, µM (titrated, usually from 30.7 µM), most hits filed as inhibitors; shares compounds with ATXN2 expr inh; SK-N-SH 3D spheroid viability, PI/Hoechst imaging, 72 h; AID 1347135, 2019; 65 compounds, 70% hits
SJ-GBM2 3D tox = qHTS of pediatric cancer cell lines to identify multiple opportunities for drug repurposing: Orthogonal 3D viability screen for SJ-GBM2 cells; shares compounds with ATXN2 expr inh; SJ-GBM2 3D spheroid viability, PI/Hoechst imaging, 72 h; Potency, µM (titrated, usually from 30.7 µM), hits mostly inhibitors; 65 compounds, 80% hits
Daoy 3D tox = qHTS of pediatric cancer cell lines to identify multiple opportunities for drug repurposing: Orthogonal 3D viability screen for Daoy cells; shares compounds with ATXN2 expr inh; Daoy 3D spheroid viability, PI/Hoechst imaging, 72 h; Potency, µM (highest dose often 30.7 µM), actives largely listed as inhibitors; 65 compounds, 50% hits
TC32 3D caspase = qHTS of pediatric cancer cell lines to identify multiple opportunities for drug repurposing: Orthogonal 3D caspase screen for TC32 cells | shares compounds with ATXN2 expr inh | TC32 3D spheroids, caspase-3/7 fluorescence imaging, 24 h | Potency, µM (top dose mostly 30.7 µM), actives largely listed as inhibitors | 65 compounds, 30% hits
TC32 3D tox = qHTS of pediatric cancer cell lines to identify multiple opportunities for drug repurposing: Orthogonal 3D viability screen for TC32 cells | AID 1347139, 2019 | TC32 3D spheroid viability, PI/Hoechst imaging, 72 h | shares compounds with ATXN2 expr inh | 65 compounds, 60% hits | Potency, µM (doses to about 30.7 µM), usual class: inhibitors
MG63 spheroid = qHTS of pediatric cancer cell lines to identify multiple opportunities for drug repurposing: Orthogonal 3D viability screen for MG 63 (6-TG R) cells; shares compounds with ATXN2 expr inh; MG-63 (6-TG R) 3D spheroid viability, PI/Hoechst imaging, 72 h; Potency, µM (highest dose often 30.7 µM), most hits filed as inhibitors; 65 compounds, 50% hits
RD 3D tox = qHTS of pediatric cancer cell lines to identify multiple opportunities for drug repurposing: Orthogonal 3D viability screen for RD cells | shares compounds with ATXN2 expr inh | RD rhabdomyosarcoma 3D spheroid viability, PI/Hoechst imaging, 72 h | Potency, µM (top dose mostly 30.7 µM), hits mostly inhibitors | 65 compounds, 50% hits
An asterisk follows results filed as active; i = inactive; ? = inconclusive; · = no result shown; ! = a repeat was not active. Calls come from the whole dose curve; as a rule, active = well fitted curve in the direction sought with a large enough effect; inconclusive = small, poorly fitted or top-dose-only effect, or another doubt; inactive = no such curve, though single readings can be large; an effect the other way counts as inactive or inconclusive.

SMILES	HepG2 viability	TGFb SMAD3 inh	ATXN2 expr inh	ATXN viability	SK-N-SH 3D tox	SJ-GBM2 3D tox	Daoy 3D tox	TC32 3D caspase	TC32 3D tox	MG63 spheroid	RD 3D tox
CCc1nc(N)nc(N)c1-c1ccc(Cl)cc1	-36%	?	?	i	?	0.91µM*	?	i	?	?	?
COc1cc([C@@H]2c3cc4c(cc3[C@@H](O[C@@H]3O[C@@H]5CO[C@@H](C)O[C@@H]5[C@H](O)[C@@H]3O)[C@H]3COC(=O)[C@H]23)OCO4)cc(OC)c1O	·	·	0.77µM*	·	0.57µM*	0.26µM*	0.46µM*	?	0.26µM*	?	?
O=C1c2ccccc2C(=O)N1c1nc(-c2ccc(F)cc2)cs1	6%	42%	·	·	·	·	·	·	·	·	·
COc1c(C)c2c(c(O)c1C/C=C(\C)CCC(=O)OCCN1CCOCC1)C(=O)OC2	·	·	40%	?	?	0.23µM*	?	i	?	0.81µM*	?
C[C@@H]1CN([C@@H](C)CO)C(=O)Cc2cc(NS(=O)(=O)c3ccccc3)ccc2O[C@H]1CN(C)Cc1ccncc1	-18%	?	5%	i	·	·	·	·	·	·	·
CC(=O)[C@]1(O)Cc2c(O)c3c(c(O)c2[C@@H](O[C@H]2C[C@H](N)[C@H](O)[C@H](C)O2)C1)C(=O)c1ccccc1C3=O	-107%	28%	13µM*!	·	0.091µM*	0.16µM*	1.8µM*	7.2µM*	0.2µM*	1.1µM*	1.6µM*
COc1cc([C@@H]2c3cc4c(cc3C(O[C@@H]3O[C@@H]5CO[C@@H](c6cccs6)OC5[C@H](O)[C@H]3O)C3COC(=O)[C@@H]32)OCO4)cc(OC)c1O (stereo partly drawn)	·	·	·	·	0.057µM*	0.032µM*	0.041µM*	?	0.016µM*	4.1µM*	5.7µM*
OC[C@H]1O[C@@H](Oc2ccc(O)cc2)[C@H](O)[C@@H](O)[C@H]1O	·	·	9%	·	·	·	·	·	·	·	·
C[C@@H]1C[C@H]2[C@@H]3CCC4=CC(=O)C=C[C@]4(C)[C@@]3(Cl)[C@@H](O)C[C@]2(C)[C@@]1(OC(=O)c1ccco1)C(=O)CCl	-42%	-4%	?	?	i	?	i	i	i	i	i
Nc1nc(Cl)nc2c1ncn2[C@@H]1O[C@H](CO)[C@@H](O)[C@@H]1F	·	·	1µM*	?	i	0.023µM*	?	i	5.1µM*	0.16µM*	?
CCOC(=O)C1=CCN(S(=O)(=O)c2cccc(Cl)c2)C1c1cccc(C)c1 (stereo not drawn)	-25%	-19%	-13%	?	·	·	·	·	·	·	·
